Screen size: about 300,000 compounds; about 2,300 (0.77%) were called active.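 How the source made its calls: active means mean activation of at least 80% with every replicate also reaching 80%; inconclusive means mean reaches 80% but some replicate falls short; inactive means the rest.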 The sample as a whole holds a higher share of actives than the screen did.
Test: MITF-driven TRPM1 luciferase induction in melanoma cells – cell-based, SK-MEL-5, single point, primary screen (AID 588334);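 further: 0% = neutral control wells and 100% = parthenolide positive control wells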
Conditions: SK-MEL-5 TRPM1-promoter luciferase, 24 h; at 12.5 µM; stronger effect = higher value; % of positive control, neutral wells = 0

activation, active:
Cc1ccc2cc(/C=N/Nc3ccc(C(=O)O)cc3)c(Cl)nc2c1 99.2%, COc1ccc2sc(-c3ccc(N(C)C)cc3)c(-c3ccc4cc[nH]c4c3)c2c1 102%, Cc1ccccc1Nc1nc(-c2cccnc2)cs1 97.6%, CN(C)c1ccc(CSc2ccccc2)cc1 106%, CC1CCCN(c2ccc(C(=O)NCCc3ccccc3)cn2)C1 (stereo unspecified) 126%, O=C(NCCC1=CCCCC1)c1ccc(-n2cncn2)cc1 83.6%, COc1ccc(NC(=O)Nc2ccc3nsnc3c2)cc1 92.9%, O=c1c2ccccc2nnn1CSc1nnnn1-c1ccccc1 87.9%, O=C(NC1=NCCS1)c1ccc(Cl)s1 121%, CCC(=O)Oc1cccc(C(=O)Nc2ccc(-c3nnc(-c4ccco4)o3)cc2)c1 85.5%, COc1ccc(-c2noc(-c3cccc(OC)c3OC)n2)cc1OC 88.3%, c1csc(-c2nc(-c3ccncc3)no2)c1 113%, CSc1ccccc1NC(=O)c1cnc2sc(C)cn2c1=O 126%, Cc1nn2cc(-c3ccc(Cl)cc3)cnc2c1Br 132%, c1cnc(Nc2nc(-c3ccc4ccccc4c3)cs2)nc1 103%, CCc1c(C)c2ccc(OC3CCCCC3=O)cc2oc1=O (stereo unspecified) 92.6%

activation, inactive:
CC(=O)c1ccc(NC(=O)CSc2nc3ccccc3c(=O)n2CCCN2CCOCC2)cc1 14.6%, CC(C)(C)OC(=O)N(Cc1ccccc1)Cc1ccc(OCc2cccc(NC(=O)c3ccccc3)c2)cc1 -13.4%, O=C(NCc1ccc2c(c1)OCO2)c1ccc(Cl)s1 9.51%, COC(=O)[C@@H]1CCCN1C(=O)c1cc(COc2cccc3cccnc23)on1 -6.69%, CC1C(C)N(C(=O)CCl)c2ccccc2N1C(=O)CCl (stereo unspecified) -89.8%, CCc1c(Nc2ccccc2Cl)nc(N)[nH]c1=O 0.399%, Cc1ccccc1CC1(CO)CCCN(C(=O)c2cc(-c3ccccc3)no2)C1 (stereo unspecified) 6.1%, CCCSc1ccc([C@H]2N[C@@](Cc3ccccc3)(C(=O)OC)[C@H]3C(=O)N(C)C(=O)[C@@H]23)cc1 1.47%, C=CCn1c(SCn2nnc3ccccc3c2=O)nnc1-c1ccc(Cl)cc1 -11%, O=S(=O)(Cc1ccc(Cl)cc1Cl)c1ccc(Cl)cc1 16.2%, CC(=O)c1sc(NC(=O)CCCOc2ccccc2C)nc1C -1.04%, CCC(=O)c1cc(F)ccc1OCC(=O)Nc1ccc2c(c1)OCCO2 22.6%, O=C(NN=Cc1ccccc1)c1ccccc1 55%, COc1ccc(C(=O)NC2CCN(C(=S)Nc3ccccc3)CC2)cc1 -0.484%, O=C(Nc1ccn(CCCNCc2ccc3[nH]ccc3c2)c(=O)n1)OCc1ccccc1 -4.16%, COc1ccc(C2NCCCC2c2ccccc2)cc1 (stereo unspecified) -15.7%, CCN(CC)S(=O)(=O)c1ccc(C)c(NC(=O)COc2ccc(Br)cc2Cl)c1 -17.2%, COc1ccc(CNCCCn2cnc3c(OCc4ccccc4)ncnc32)cc1 7.28%, Cc1noc(C)c1CCC(=O)N1CCCC(CO)(Cc2ccccc2)C1 (stereo unspecified) 67.5%, Cc1ccc(-c2csc(NC3OC(=O)c4ccccc43)n2)cc1 (stereo unspecified) -32.1%, Cc1ccc(C)c(S(=O)(=O)N2CCN(c3ncnc4sccc34)CC2)c1 -33.1%, Cc1ccc(NC(=O)C(=O)NCc2ccco2)c(C)c1 72.2%, COc1ccc(-c2nnc(SCc3cccnc3)o2)cc1 72%, O=C(Cc1nc2ccccc2[nH]c1=O)c1ccc(Cl)cc1 50.8%, CSc1ccccc1NC(=O)c1ccc2c(c1)CCN2S(C)(=O)=O 25.3%, CC(C)OC(=O)CN1C(=O)C(=O)c2ccccc21 -5.18%, O=C(Cc1ccc(S(=O)(=O)N2CCOCC2)s1)Nc1ccc(Br)c(C(F)(F)F)c1 17.8%, O=CN1CCN(C(=O)c2ccc(Br)o2)CC1 -12.5%, COc1ccc(-c2ccc3c(c2)C2CC3CCN2CCC#N)cc1 (stereo unspecified) 0.239%, Cc1ccc2nc(N3C(=O)C(O)=C(C(=O)c4ccco4)C3c3cccc(O)c3)sc2c1 (stereo unspecified) 10%, CS(=O)(=O)N1CCN(C(=O)Cc2ccccc2)CC1 -6.87%, CCOC(=O)c1nc(Nc2ccc(C(=O)OC)cc2)c2ccccc2n1 8.95%, O=C(CC1SCCNC1=O)Nc1ccc(Cl)cc1 (stereo unspecified) 26.1%, NS(=O)(=O)c1ccc(CCNC(=O)c2ccc(Cl)c(S(=O)(=O)N3CCCCCC3)c2)cc1 -34.2%, Oc1ccc(-n2nnnc2SCc2c(F)cccc2Cl)cc1 0.316%, COc1ccccc1-c1sc2ccccc2c1C#CC1(O)CCCCC1 5.32%, O=C(CC(=O)c1cccnc1)c1ccccc1 48%, CSCCC(NC(=O)c1ccccc1)C(=O)N1CCN(Cc2ccc(Cl)cc2)CC1 (stereo unspecified) -8.56%, O=C(Nc1cccc(F)c1)NC1CCCc2ccccc21 (stereo unspecified) 11.6%, O=[N+]([O-])c1ccc(NS(=O)(=O)c2ccccc2)c(Cl)c1 -5.26%, CCOc1ccc(C(=O)Nc2ccncc2)cc1 41.4%, O=C(Nc1ccccc1)Oc1cccc2cccnc12 -34.4%, COc1cc(/C=C/CNC[C@H]2O[C@@H](n3cnc(C(N)=O)n3)[C@H](O)[C@@H]2O)ccc1O -8.98%, CCCCNCCS(=O)(=O)NCc1ccccc1 11.7%, O=C1CC(c2ccccc2)=NN1c1ccc([N+](=O)[O-])cc1 29.1%, C=CC(COCc1ccccc1)N(CC(=O)OC)S(=O)(=O)c1cc(Br)ccc1OC (stereo unspecified) -10.3%, Cc1c(NS(=O)(=O)c2cccc(C(=O)Nc3ccc(SC(F)F)cc3)c2)c(=O)n(-c2ccccc2)n1C -11%, O=[N+]([O-])c1ccc(COc2ccccc2CN2CCOCC2)cc1 -8.16%, Cc1nnsc1C(=O)N/N=C/c1cccc(C(F)(F)F)c1 15.6%, O=C(Nc1nc(-c2ccc(-c3ccccc3)cc2)cs1)c1cnccn1 1.68%

From PubChem BioAssay AID588334 (Broad Institute, 2011)
